# Experimental data published in ChEMBL document CHEMBL1961873, “Compounds: GSK PKIS; Assays: Nanosyn kinase panel” (2012).
# Key:
# [1] = target: MAP/microtubule affinity-regulating kinase 3 (Homo sapiens) (UniProt P27448); conditions: at 1 µM;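 note: reported values are averaged percent inhibition of MARK3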
# [2] = target: T1, MAP/microtubule affinity-regulating kinase 4 (Homo sapiens) (UniProt Q96L34); conditions: at 0.1 µM
# T1 sequence (whole entry): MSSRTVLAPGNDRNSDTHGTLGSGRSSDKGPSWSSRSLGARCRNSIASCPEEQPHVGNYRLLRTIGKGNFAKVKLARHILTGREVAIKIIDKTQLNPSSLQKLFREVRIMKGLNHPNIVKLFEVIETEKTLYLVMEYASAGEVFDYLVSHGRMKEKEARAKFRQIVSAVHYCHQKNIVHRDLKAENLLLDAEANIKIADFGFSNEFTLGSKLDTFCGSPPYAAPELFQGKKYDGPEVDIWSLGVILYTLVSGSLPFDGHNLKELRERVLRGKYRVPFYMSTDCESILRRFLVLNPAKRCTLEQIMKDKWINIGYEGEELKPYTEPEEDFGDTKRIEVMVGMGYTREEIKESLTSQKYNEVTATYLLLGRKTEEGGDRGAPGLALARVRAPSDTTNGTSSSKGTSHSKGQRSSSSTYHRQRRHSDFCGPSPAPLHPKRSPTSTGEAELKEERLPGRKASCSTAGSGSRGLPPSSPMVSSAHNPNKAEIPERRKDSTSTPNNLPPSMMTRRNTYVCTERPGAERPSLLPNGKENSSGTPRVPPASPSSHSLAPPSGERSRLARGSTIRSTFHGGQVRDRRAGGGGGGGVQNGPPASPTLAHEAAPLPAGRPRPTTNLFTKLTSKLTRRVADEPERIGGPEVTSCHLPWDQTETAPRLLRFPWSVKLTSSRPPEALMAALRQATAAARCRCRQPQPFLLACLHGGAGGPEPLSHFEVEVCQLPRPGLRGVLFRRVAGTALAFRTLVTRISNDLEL
# [3] = target: T1, MAP/microtubule affinity-regulating kinase 4 (Homo sapiens); conditions: at 1 µM
# [4] = target: Maternal embryonic leucine zipper kinase (Homo sapiens) (UniProt Q14680); conditions: at 0.1 µM
# Chain of Maternal embryonic leucine zipper kinase (Homo sapiens) (Q14680 whole entry, looked up): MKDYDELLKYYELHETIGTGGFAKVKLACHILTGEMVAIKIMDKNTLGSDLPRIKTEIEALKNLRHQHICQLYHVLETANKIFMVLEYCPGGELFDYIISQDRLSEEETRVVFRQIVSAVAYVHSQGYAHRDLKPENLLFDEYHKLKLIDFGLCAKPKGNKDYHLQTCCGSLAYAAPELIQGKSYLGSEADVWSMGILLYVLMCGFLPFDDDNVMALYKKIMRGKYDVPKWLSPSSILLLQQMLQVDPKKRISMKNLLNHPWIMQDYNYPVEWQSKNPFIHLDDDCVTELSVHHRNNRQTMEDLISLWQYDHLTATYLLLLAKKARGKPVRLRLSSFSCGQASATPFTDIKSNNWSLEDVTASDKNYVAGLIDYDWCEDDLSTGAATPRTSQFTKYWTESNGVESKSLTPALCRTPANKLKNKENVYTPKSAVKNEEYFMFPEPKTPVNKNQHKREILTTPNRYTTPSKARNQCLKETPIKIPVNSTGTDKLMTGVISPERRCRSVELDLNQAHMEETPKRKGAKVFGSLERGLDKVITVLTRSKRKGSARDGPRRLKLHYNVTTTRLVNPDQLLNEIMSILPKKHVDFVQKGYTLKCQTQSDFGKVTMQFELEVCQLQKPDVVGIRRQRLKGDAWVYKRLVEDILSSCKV
# [5] = target: Maternal embryonic leucine zipper kinase (Homo sapiens) (UniProt Q14680); conditions: at 1 µM
# [6] = target: MAP kinase-interacting serine/threonine-protein kinase 1 (Homo sapiens) (UniProt Q9BUB5); conditions: at 0.1 µM
# Chain of MAP kinase-interacting serine/threonine-protein kinase 1 (Homo sapiens) (Q9BUB5 whole entry, looked up): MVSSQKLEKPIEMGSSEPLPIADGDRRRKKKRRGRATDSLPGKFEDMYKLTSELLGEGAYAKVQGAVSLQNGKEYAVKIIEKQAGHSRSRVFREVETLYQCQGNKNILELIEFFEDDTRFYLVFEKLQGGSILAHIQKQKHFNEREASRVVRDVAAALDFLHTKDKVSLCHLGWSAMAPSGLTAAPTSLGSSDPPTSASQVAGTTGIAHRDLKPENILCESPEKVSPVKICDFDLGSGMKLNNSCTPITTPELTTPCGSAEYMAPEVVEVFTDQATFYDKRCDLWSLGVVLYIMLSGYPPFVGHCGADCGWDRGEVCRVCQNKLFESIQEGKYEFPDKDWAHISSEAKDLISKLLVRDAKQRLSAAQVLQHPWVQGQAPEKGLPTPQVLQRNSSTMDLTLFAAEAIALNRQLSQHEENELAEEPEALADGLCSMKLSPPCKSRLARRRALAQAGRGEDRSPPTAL
# [7] = target: MAP kinase-interacting serine/threonine-protein kinase 1 (Homo sapiens) (UniProt Q9BUB5); conditions: at 1 µM
# [8] = target: MAP kinase-interacting serine/threonine-protein kinase 2 (Homo sapiens) (UniProt Q9HBH9); conditions: at 0.1 µM
# Chain of MAP kinase-interacting serine/threonine-protein kinase 2 (Homo sapiens) (Q9HBH9 whole entry, looked up): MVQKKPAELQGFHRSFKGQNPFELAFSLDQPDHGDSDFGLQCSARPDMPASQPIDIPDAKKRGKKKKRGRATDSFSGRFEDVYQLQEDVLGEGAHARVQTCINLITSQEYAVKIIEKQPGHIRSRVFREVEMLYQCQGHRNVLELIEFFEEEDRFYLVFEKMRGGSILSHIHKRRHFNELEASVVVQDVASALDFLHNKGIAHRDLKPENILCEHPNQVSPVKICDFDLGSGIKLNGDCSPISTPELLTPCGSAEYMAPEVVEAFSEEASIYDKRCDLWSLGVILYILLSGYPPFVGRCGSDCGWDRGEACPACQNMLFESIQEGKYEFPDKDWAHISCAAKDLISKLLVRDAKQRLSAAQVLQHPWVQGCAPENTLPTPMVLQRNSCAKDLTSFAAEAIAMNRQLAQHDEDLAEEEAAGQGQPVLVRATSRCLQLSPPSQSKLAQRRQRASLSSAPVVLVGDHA
# [9] = target: MAP kinase-interacting serine/threonine-protein kinase 2 (Homo sapiens) (UniProt Q9HBH9); conditions: at 1 µM
# [10] = target: Serine/threonine-protein kinase MARK2 (Homo sapiens) (UniProt Q7KZI7); conditions: at 0.1 µM
# Chain of Serine/threonine-protein kinase MARK2 (Homo sapiens) (Q7KZI7 whole entry, the tested form may be a part): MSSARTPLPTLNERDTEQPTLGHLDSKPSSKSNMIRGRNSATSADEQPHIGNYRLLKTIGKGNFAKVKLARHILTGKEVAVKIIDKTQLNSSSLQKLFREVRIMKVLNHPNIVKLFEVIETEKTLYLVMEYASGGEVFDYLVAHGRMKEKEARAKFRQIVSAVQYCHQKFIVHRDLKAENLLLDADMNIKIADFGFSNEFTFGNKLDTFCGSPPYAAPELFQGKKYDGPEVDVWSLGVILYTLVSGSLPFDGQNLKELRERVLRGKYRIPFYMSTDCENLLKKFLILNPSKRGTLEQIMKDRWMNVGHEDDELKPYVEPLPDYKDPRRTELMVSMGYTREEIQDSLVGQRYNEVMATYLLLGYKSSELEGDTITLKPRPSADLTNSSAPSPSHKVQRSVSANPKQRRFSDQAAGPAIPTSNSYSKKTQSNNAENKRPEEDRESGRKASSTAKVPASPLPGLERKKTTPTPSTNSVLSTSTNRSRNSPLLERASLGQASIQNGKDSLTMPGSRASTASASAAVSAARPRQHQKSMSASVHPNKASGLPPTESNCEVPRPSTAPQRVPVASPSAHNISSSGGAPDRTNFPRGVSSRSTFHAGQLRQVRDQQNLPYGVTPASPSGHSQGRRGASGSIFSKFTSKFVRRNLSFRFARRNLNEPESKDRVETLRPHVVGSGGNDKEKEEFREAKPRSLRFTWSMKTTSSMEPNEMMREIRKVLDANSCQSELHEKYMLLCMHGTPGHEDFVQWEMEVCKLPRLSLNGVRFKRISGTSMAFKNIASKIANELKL
# [11] = target: Serine/threonine-protein kinase MARK2 (Homo sapiens) (UniProt Q7KZI7); conditions: at 1 µM
# [12] = target: PAS domain-containing serine/threonine-protein kinase (Homo sapiens) (UniProt Q96RG2); conditions: at 0.1 µM
# Chain of PAS domain-containing serine/threonine-protein kinase (Homo sapiens) (Q96RG2 whole entry, the tested form may be a part, canonical isoform): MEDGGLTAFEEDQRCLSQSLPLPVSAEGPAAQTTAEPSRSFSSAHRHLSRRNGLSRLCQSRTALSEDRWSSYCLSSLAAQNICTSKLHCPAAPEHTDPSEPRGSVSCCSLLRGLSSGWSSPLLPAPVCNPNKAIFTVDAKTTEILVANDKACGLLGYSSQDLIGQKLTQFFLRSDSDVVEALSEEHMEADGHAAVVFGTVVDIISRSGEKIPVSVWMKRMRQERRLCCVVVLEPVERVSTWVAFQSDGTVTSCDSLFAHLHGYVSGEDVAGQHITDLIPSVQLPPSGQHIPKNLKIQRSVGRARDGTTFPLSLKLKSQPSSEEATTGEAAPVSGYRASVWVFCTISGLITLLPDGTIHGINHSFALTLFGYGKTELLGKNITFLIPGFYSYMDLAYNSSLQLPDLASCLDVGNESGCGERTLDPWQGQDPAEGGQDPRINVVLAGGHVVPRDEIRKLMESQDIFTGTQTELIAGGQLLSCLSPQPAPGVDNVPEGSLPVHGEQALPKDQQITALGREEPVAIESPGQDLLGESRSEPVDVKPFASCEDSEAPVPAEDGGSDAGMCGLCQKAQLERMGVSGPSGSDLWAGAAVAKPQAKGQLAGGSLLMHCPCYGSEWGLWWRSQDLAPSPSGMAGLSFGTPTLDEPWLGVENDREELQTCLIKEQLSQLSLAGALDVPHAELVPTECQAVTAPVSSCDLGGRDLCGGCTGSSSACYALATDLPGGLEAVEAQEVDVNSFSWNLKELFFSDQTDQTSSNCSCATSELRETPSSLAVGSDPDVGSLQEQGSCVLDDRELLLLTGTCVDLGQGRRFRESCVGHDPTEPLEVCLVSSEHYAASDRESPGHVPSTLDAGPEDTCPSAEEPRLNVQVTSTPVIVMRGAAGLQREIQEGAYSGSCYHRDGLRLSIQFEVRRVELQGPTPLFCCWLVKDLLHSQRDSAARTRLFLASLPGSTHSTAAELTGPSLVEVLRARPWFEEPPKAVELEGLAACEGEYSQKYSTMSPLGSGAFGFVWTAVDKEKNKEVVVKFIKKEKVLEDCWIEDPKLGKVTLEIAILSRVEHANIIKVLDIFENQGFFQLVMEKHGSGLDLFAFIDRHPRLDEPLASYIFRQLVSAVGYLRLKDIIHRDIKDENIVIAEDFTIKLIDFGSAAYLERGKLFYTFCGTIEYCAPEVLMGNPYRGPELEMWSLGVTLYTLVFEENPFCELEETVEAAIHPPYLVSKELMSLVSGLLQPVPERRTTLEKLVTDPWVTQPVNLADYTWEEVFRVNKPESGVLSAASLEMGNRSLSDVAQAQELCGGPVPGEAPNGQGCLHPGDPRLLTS
# [13] = target: PAS domain-containing serine/threonine-protein kinase (Homo sapiens) (UniProt Q96RG2); conditions: at 1 µM
# [14] = target: Phosphorylase b kinase gamma catalytic chain, skeletal muscle/heart isoform (Homo sapiens) (UniProt Q16816); conditions: at 0.1 µM
# Chain of Phosphorylase b kinase gamma catalytic chain, skeletal muscle/heart isoform (Homo sapiens) (Q16816 whole entry, looked up, canonical isoform): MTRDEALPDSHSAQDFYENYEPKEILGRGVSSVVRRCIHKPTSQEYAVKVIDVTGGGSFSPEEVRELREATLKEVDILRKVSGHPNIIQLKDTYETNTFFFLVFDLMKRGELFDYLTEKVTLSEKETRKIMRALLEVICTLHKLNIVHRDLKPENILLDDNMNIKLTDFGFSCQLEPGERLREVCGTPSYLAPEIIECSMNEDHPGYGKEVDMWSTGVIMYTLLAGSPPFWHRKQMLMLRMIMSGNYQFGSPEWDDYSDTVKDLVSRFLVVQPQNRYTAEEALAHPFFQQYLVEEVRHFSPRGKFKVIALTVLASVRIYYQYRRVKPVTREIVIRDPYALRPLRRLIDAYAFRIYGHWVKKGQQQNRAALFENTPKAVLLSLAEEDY
# [15] = target: Phosphorylase b kinase gamma catalytic chain, skeletal muscle/heart isoform (Homo sapiens) (UniProt Q16816); conditions: at 1 µM
# [16] = target: T2, Phosphorylase b kinase gamma catalytic chain, liver/testis isoform (Homo sapiens) (UniProt P15735); conditions: at 0.1 µM
# T2 sequence (whole entry): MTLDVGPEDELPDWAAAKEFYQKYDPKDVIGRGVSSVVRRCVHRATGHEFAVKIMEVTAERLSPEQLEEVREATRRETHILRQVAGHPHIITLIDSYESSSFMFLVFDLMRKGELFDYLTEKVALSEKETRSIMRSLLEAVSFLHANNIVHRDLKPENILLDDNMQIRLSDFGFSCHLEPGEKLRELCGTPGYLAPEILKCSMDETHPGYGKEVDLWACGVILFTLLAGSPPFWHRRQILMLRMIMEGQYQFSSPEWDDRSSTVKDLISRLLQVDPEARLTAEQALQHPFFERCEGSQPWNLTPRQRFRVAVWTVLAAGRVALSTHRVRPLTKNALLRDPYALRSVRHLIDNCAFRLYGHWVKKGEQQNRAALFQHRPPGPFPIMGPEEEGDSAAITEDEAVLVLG
# [17] = target: T2, Phosphorylase b kinase gamma catalytic chain, liver/testis isoform (Homo sapiens); conditions: at 1 µM
# [18] = target: Serine/threonine-protein kinase pim-1 (Homo sapiens) (UniProt P11309); conditions: at 0.1 µM
# Chain of Serine/threonine-protein kinase pim-1 (Homo sapiens) (P11309 whole entry, looked up): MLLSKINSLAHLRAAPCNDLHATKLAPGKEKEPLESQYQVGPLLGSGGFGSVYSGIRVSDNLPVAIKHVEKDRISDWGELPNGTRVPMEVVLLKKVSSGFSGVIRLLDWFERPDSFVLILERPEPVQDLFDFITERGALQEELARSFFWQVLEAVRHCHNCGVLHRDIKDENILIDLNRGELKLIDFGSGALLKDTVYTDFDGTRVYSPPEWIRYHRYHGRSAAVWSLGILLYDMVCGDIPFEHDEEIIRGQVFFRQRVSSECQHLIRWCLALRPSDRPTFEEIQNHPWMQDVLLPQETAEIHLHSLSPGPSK
# [19] = target: Serine/threonine-protein kinase pim-1 (Homo sapiens) (UniProt P11309); conditions: at 1 µM
# [20] = target: Serine/threonine-protein kinase pim-2 (Homo sapiens) (UniProt Q9P1W9); conditions: at 0.1 µM;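 note: reported value is the mean percent inhibition of PIM2, measured in the GSK PKIS kinase inhibitor set screen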
# Chain of Serine/threonine-protein kinase pim-2 (Homo sapiens) (Q9P1W9 whole entry, looked up): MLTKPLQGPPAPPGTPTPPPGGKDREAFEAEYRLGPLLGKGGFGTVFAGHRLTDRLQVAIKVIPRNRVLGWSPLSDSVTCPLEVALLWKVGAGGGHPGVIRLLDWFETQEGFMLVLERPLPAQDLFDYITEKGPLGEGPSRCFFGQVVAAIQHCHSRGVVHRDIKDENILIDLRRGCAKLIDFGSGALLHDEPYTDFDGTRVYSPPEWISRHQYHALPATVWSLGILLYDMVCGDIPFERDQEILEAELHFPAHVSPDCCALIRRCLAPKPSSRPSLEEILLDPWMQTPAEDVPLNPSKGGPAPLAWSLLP
SMILES,inhibition [1] [%],inhibition [2] [%],inhibition [3] [%],inhibition [4] [%],inhibition [5] [%],inhibition [6] [%],inhibition [7] [%],inhibition [8] [%],inhibition [9] [%],inhibition [10] [%],inhibition [11] [%],inhibition [12] [%],inhibition [13] [%],inhibition [14] [%],inhibition [15] [%],inhibition [16] [%],inhibition [17] [%],inhibition [18] [%],inhibition [19] [%],inhibition [20] [%]
O=S(=O)(CCNCc1ccc(-c2ccc3ncnc(Nc4ccc(OCc5cccc(F)c5)c(Cl)c4)c3c2)o1)c1ccccc1,5.8,3.85,2.5,5.2,3.07,2.9,5.96,0.8,4.95,0.66,-0.14,-0.06,0.32,5.41,9.29,7.91,7.71,-0.13,1.9,0.44
CC1=C(C(=O)Nc2cc(Cl)c3[nH]ncc3c2)C(c2ccc(C(F)(F)F)cc2)CC(=O)N1 (stereo not given),9.91,1.64,3.1,5.47,7.81,2.74,7.79,2.19,5.02,1.6,5.38,-0.35,0.16,3.83,6.61,3.02,4.01,0.67,0.15,0.31
CCCN1CCC(c2ccc(Nc3nc(Nc4cc(F)ccc4C(N)=O)c4cc[nH]c4n3)c(OC)c2)CC1,66.6,7.27,42.6,21.7,78.7,5.57,10.7,3.26,7.76,7.99,41,0.01,20.7,51.3,80.7,25.7,71.7,7.64,45.3,1.98
CCNC(=O)O[C@H]1CN[C@H](C#Cc2cc3ncnc(Nc4ccc(OCc5cccc(F)c5)c(Cl)c4)c3s2)C1,2.72,0.88,1.97,4.18,4.99,2.75,4.73,0.73,5.72,-0.45,2.03,0.27,-1.53,0.81,0.44,3.66,0.88,0.78,0.26,-0.1
Fc1cccc(COc2ccc(Nc3ncnc4sc(-c5ccco5)cc34)cc2Cl)c1,4.54,2.34,3.94,5.07,1.45,1.99,10.1,-0.22,15.1,1.08,2.25,-0.19,0.63,5.6,5.83,4.96,5.36,-0.57,0.55,0.56
Nc1nc(-c2ccc(F)cc2)c(-c2ccc3ncccc3n2)s1,3.12,2.07,2.43,4.85,22.3,4.39,8.56,1.91,5.26,0.92,0.96,0.84,-0.64,4.41,7.81,6.3,5.79,0.35,2.38,0.17
CC(C)(CO)CNC(=O)c1ccc2c(c1)/C(=N/Nc1ccc(S(N)(=O)=O)cc1)C(=O)N2,36.6,7.2,42.6,18.8,72.7,0.85,3.37,-0.26,9.44,3.29,32.2,1.39,0.43,6.19,29.9,0.52,3.4,2.44,18.9,0.31
COc1cc(Nc2nccc(Nc3ccc4c(C)n[nH]c4c3)n2)cc(OC)c1OC,9.39,1.78,8,3.21,8.73,2.01,13.5,2.68,19.2,1.57,8.17,1.32,0.33,-0.65,5.26,2.27,0.52,1.13,1.26,1.46
COc1cccc(-c2c[nH]c3c(N/N=C/c4ccncc4)ncnc23)c1,11.8,1.97,7.5,0.82,4.88,15.4,57.1,11.8,51.1,0.99,5.48,0.94,-0.58,3.01,12.1,3.45,1.52,1.65,5.38,-0.12
CC(=O)NCc1cccc(C#Cc2cncnc2Nc2ccc(OCc3cccc(F)c3)c(Cl)c2)c1,1.66,2.33,3.13,0.79,2.93,3.79,32.1,2.64,11.8,0.37,1.33,-0.91,-1.6,3.33,5.96,-0.18,-1.04,1.13,0.22,0.41
COc1ccc(-c2cc3c(N)ncnc3o2)cc1,4.01,0.16,1.62,-3.33,-1.79,0.35,2,0.74,4.21,-0.22,3.33,1.26,0.48,0.47,2.53,-1.54,-2.23,-1.06,2.3,0.27
COc1cc(/C=N/Nc2ncnc3[nH]ncc23)ccc1O,30.6,1.99,15.4,15.3,75.5,4.69,22.6,3.33,25.7,4.08,17.5,-0.24,1.75,4.58,16.6,4.03,8.53,1.55,10.9,0.15
CC(C)COC(=O)c1ccc2c(c1)/C(=C/Nc1ccc(S(N)(=O)=O)cc1)C(=O)N2,88.7,24.6,77.5,50.1,93.2,-1.01,6.56,1.73,13.9,25.9,70.5,0.36,2.64,12.2,50.5,-1.63,16.4,3.92,27.8,0.83
Cc1ccc2c(-c3ccnc(Nc4ccccc4)n3)c(-c3ccc(F)cc3)nn2n1,0.65,1.31,1.67,1.41,5.51,0.98,1.88,0.04,0.75,0.87,1.15,0.46,-1.64,1.5,4.45,4.39,1.91,-0.18,-0.05,-0.3
CCN(CC)S(=O)(=O)c1ccc(OC)c(Nc2ncc(-c3ccccc3)o2)c1,18.7,-1.02,0.8,-0.34,7.01,1.28,5.6,1.51,2.53,0.71,0.33,1.24,1.76,-0.59,12.3,2.23,2.3,1.35,0.97,-0.31
NS(=O)(=O)c1ccc(Nc2ncc(-c3ccccc3)o2)cc1,12.2,2.7,10.9,1.52,0.94,4.26,21.3,3.92,18.9,2.35,7.59,-0.04,-0.31,3.92,18.4,4.88,7.08,0.17,0.64,-0.58
Fc1ccc(-c2nn3ncccc3c2-c2ccnc(Nc3ccc4c(c3)OCCO4)n2)cc1,-0.42,2.21,2.65,3.62,9.58,3.01,4.06,0.58,-0.01,-1.3,-1.26,-0.29,-3.15,4.49,6.66,4.66,0.54,0.37,1.21,0.26
COc1ccc(-c2cc(-c3c[nH]nc3-c3ccccn3)ccn2)cc1,5.51,2.2,2.28,3.77,8.05,3.19,7.19,2,6.65,2.97,1.63,1.23,0.75,2.63,6.04,6.55,8.39,-0.05,0.03,0.36
CCn1c(-c2nonc2N)nc2ccccc21,22.2,1.04,2.84,1.29,7.45,1.93,8.64,0.78,14.7,-0.05,2.79,1.01,0.51,2.03,2.71,3.71,0.96,0.21,4.54,-0.12
CCOc1ccc2c(-c3ccnc(Nc4cccc(C(F)(F)F)c4)n3)cnn2n1,0.96,1.1,1.8,1.46,3.63,2.65,4.31,-0.81,3.49,0.02,0.82,0.62,0.46,2.65,6.48,3.64,3.92,-1.05,-1.35,0.55
O=C(Nc1n[nH]c2cc(-c3ccc(F)cc3)ccc12)C1CC1,4.76,2,3.26,4.84,8.01,4.85,25.8,1.37,7.23,1.15,2.24,-0.52,-1.02,3.89,6.4,6.96,2.35,0.88,3.11,-0.18
COc1cc(N2CCN(C(C)C)CC2)ccc1Nc1nc(Nc2ccc(F)cc2C(N)=O)c2cc[nH]c2n1,67.4,4.23,37.8,18,78.3,0.9,1.83,1.81,8.99,5.75,39.3,-0.71,2.69,58.2,78.1,19.1,64.7,3.27,25.3,-0.44
Cc1cccc(Nc2ncc(-c3ccccc3)o2)c1,9.41,1.51,6.57,3.78,9.64,1.9,1.76,3.35,8.3,2.22,6.99,-0.74,1.15,2.49,0.97,2.92,3.71,1.11,0.94,0.15
CN1CCC(n2cnc(-c3ccc(F)cc3)c2-c2ccnc(N)n2)CC1,6.18,0.14,0.48,2.15,12.9,8.32,41.2,3.66,16.9,-1.15,-0.63,-0.52,1.84,1.61,5.65,2.82,2.94,2.59,19.3,0.18
NS(=O)(=O)c1ccc(N/N=C2\C(=O)Nc3ccc4ncccc4c32)cc1,40.9,11.4,52,50.3,93.4,4,19.4,2.52,20.4,5.97,35.3,-0.19,-1.87,11.2,50,3.72,14.1,1.89,15.9,1.2
CCCN(CCS(C)(=O)=O)Cc1ccc(-c2ccc3ncnc(Nc4ccc(OCc5cccc(F)c5)c(Cl)c4)c3c2)o1,-0.4,0.58,-0.36,3.57,3.34,3.79,9.77,2.98,10.9,-0.65,-0.2,0.15,-0.42,1.09,2.68,1.93,1.35,0.83,0.67,-0.45
